Measurements as given in PubChem BioAssay (NCATS).
Several values for one entry are separate records, joined by “and”; a condition that tells them apart may be missing. Identical values can stand only once. Results filed as inconclusive are left out. More than one record can exist for a structure, and the calls need not agree. Activity calls are given as the source filed them. Unless noted, calls come from the whole dose curve; as a rule, active = well fitted curve in the direction sought with a large enough effect; inconclusive = small, poorly fitted or top-dose-only effect, or another doubt; inactive = no such curve, though single readings can be large; an effect the other way counts as inactive or inconclusive.

Key:
[1] = qHTS for Inhibitors of Plasmodium falciparum (DD2) proliferation (AID 504314); note: potency is the fitted concentration of half-maximal effect;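 for activity, negative = inhibition: parasite DNA measured by SYBR Green fluorescence after red cell lysis; plate controls were DMSO vehicle for no effect and artemisinin wells for full effect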
Procedure, shortened: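 Erythrocytes infected with P. falciparum (0.3% parasitemia, 2.5% hematocrit final) were incubated with compounds for 72 h at 37C, 5% CO2. Parasite DNA was detected by SYBR Green I fluorescence after saponin/Triton lysis, normalized to artemisinin (0.29 uM) and DMSO controls.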

[2] = qHTS for Inhibitors of Plasmodium falciparum (GB4) proliferation (AID 504315); note: nearly all actives have a fitted effect of over 50% in size; note: potency is the fitted concentration of half-maximal effect
Procedure, shortened: (§1)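 Erythrocytes infected with P. falciparum line (0.3% parasitemia, 2.5% hematocrit final) incubated with compounds 72 h at 37 °C, 5% CO2; SYBR Green lysis buffer added, fluorescence read next day. Normalized to 0.29 uM artemisinin and DMSO.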

[3] = qHTS for Inhibitors of Plasmodium falciparum (7G8) proliferation (AID 504316); note: nearly all actives have a fitted effect of over 65% in size; note: potency is the fitted concentration of half-maximal effect
Procedure, shortened: as §1

[4] = qHTS for Inhibitors of Plasmodium falciparum (CP250) proliferation (AID 504320); note: potency is the fitted concentration of half-maximal effect
Procedure, shortened: as §1

[5] = molecular target: Atrial natriuretic peptide receptor 1 (Homo sapiens) (UniProt P16066); test: Natriuretic polypeptide receptor (hNpr1) antagonism - Pilot CMLD screen (AID 1347052; calls by dose curve;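 note: HEK293 cells with hNpr1 stimulated by hNppA peptide at 0.1 nM; cGMP level read as GloSensor luciferase luminescence after agonist stimulation; series mostly up to about 9.2 µM; % is set by controls: 0 for no effect and ±100 for the full control effect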)
Chain of Atrial natriuretic peptide receptor 1 (Homo sapiens) (P16066 whole entry, looked up): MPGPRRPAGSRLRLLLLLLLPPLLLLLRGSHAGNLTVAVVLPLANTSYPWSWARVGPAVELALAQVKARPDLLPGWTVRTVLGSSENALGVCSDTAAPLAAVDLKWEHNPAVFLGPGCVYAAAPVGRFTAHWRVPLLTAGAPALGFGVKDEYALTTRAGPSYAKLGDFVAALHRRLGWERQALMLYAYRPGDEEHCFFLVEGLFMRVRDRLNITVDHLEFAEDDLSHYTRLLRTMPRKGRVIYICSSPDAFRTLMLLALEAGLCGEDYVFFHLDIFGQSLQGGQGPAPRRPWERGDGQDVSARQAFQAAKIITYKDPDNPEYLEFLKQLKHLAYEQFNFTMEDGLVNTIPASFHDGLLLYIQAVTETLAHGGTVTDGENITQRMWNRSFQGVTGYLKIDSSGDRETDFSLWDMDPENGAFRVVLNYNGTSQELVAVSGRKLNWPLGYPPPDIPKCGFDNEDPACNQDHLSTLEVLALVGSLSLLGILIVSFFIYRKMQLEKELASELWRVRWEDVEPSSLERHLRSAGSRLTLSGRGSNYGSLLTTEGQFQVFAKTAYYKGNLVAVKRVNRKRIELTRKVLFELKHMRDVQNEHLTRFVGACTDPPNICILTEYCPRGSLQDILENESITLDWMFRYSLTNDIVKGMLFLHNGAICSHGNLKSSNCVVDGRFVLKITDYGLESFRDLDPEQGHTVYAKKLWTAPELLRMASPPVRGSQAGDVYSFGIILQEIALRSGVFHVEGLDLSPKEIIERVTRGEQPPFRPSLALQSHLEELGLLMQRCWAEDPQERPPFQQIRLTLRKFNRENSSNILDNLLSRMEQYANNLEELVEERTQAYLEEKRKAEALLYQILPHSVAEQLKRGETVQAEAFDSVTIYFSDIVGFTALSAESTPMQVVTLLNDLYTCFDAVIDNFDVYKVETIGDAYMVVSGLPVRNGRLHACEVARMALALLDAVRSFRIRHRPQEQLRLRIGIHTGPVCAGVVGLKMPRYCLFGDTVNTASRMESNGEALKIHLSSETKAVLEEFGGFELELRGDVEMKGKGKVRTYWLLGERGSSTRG

[6] = molecular target: Cytochrome P450 3A4 (Homo sapiens) (UniProt P08684); test: qHTS Assay for Activators of Cytochrome P450 3A4 (AID 885); note: nearly all actives have a fitted effect of over 65% in size
Chain of Cytochrome P450 3A4 (Homo sapiens) (P08684 whole entry, looked up): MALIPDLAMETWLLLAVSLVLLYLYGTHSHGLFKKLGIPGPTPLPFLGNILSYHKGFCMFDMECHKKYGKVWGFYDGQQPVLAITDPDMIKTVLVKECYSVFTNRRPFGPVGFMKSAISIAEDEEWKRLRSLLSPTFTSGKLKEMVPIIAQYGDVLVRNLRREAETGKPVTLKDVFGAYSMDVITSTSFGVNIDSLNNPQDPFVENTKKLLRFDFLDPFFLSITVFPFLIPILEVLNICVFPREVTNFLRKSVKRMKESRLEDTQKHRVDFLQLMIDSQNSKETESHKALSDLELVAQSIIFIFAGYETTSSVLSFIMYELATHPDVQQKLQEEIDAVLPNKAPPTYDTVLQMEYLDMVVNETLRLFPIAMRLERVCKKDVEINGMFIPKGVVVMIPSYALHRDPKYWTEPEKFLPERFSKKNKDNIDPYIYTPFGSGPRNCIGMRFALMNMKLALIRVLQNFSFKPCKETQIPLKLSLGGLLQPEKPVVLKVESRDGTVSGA
Procedure, shortened: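 20nM CYP3A4 + 25uM Luciferin-PPXE (=KM), 200mM KPO4; cpd 10 min RT; NADPH regen, 60 min RT; stop w/ detection buffer, 20 min; luminescence. Normalized to 57 uM ketoconazole.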

[7] = qHTS for Inhibitors of Plasmodium falciparum (HB3) proliferation (AID 504318); note: nearly all actives have a fitted effect of over 60% in size; note: potency is the fitted concentration of half-maximal effect
Procedure, shortened: as §1

C#CCCCON=C1C[C@@H](O)[C@H](O)[C@H]2[C@@H]3C(=O)N(C4CCCCC4)C(=O)[C@@H]3CC[C@H]12
inactive: Potency [1] | Potency [2] | Potency [3] | Potency [4] | Potency [5]

C[C@H]1CCCC(=O)N[C@@H](c2ccccc2)[C@@H](C)CCCC(=O)N[C@@H]1c1ccccc1
inactive: Potency [1] | Potency [2] | Potency [3] | Potency [4] | Potency [5]

Cc1ccccc1Nc1oc(-c2ccccc2)nc1CCc1ccccc1
inactive: Potency [1] | Potency [5]
inactive and 1.51 µM (active): Potency [2] | Potency [4]
inactive and 1.69 µM (active): Potency [3]

C=CCN1C=C2C(=O)C(C)(OC(=O)c3ccco3)C(=O)C(C=C)=C2C=C1C1CC1 (stereo unspecified)
inactive: activity, negative = inhibition [1] 2.08% [at 1.12 µM] | Potency [2] | Potency [3] | Potency [4] | Potency [5]

COC(=O)[C@@H]1CC[C@H](C)[C@@H](c2ccc(C)cc2)N1C(=O)c1ccc(C=NOC[C@@H](O)[C@H]2O[C@@H]3OC(C)(C)O[C@H]3[C@@H]2O)cc1
inactive: Potency [1] | Potency [2] | Potency [4] | Potency [5]
active: Potency [3] 1200 nM

CCC(=O)OC1(C)C(=O)C=C2C=C(c3ccsc3)OC=C2C1=O (stereo unspecified)
inactive: Potency [1] | Potency [2] | Potency [3] | Potency [4] | Potency [5]

O=c1oc2ccccc2c2c1[C@H]1O[C@](c3ccsc3)(Cc3c1ccc1ccccc31)O2
inactive: Potency [1] | Potency [2] | Potency [3] | Potency [4] | Potency [5]

C[C@@H]1C=CCCO[C@]12C(=O)N(Cc1ccc(Br)cc1)c1ccccc12
inactive: Potency [1] | Potency [2] | Potency [3] | Potency [4] | Potency [5]

CC1=C[C@@H](C)OC2(C1)C(=O)N(Cc1ccc(Br)cc1)c1cccc(Br)c12 (stereo partly specified)
inactive: Potency [1] | Potency [2] | Potency [3] | Potency [4] | Potency [5]

CCOC(=O)CCN1C(=O)[C@@H]2[C@H]3[C@H](O)[C@H](O)CC(=NNC(=O)OCc4ccc(OC)cc4)[C@@H]3CC[C@H]2C1=O
inactive: Potency [1] | Potency [2] | Potency [3] | Potency [4] | Potency [5]

CC(C)=CCCC(C)=CCON=C1C[C@@H](O)[C@@H](O)[C@@H]2[C@H]3C(=O)N(Cc4ccc5c(c4)OCO5)C(=O)[C@@H]3CC[C@@H]12
inactive: Potency [1] | Potency [2] | Potency [3] | Potency [4] | Potency [5]

COC(=O)[C@@H]1[C@@H](c2cccc(C(F)(F)F)c2)NC(=O)N(Cc2ccccc2)[C@@H]1C
inactive: Potency [1] | Potency [2] | Potency [3] | Potency [4] | Potency [5]

COC(=O)C1=C(C)N(Cc2ccccc2)C(=O)NC1c1ccccc1 (stereo unspecified)
inactive: Potency [1] | Potency [2] | Potency [3] | Potency [4] | Potency [5]

COc1ccc(COC(=O)NN=C2C[C@@H](O)[C@@H](O)[C@@H]3[C@H]4C(=O)N(C[C@@H]5CCCO5)C(=O)[C@@H]4CC[C@H]23)cc1
inactive: Potency [1] | Potency [2] | Potency [3] | Potency [4] | Potency [5]

COc1ccc(COC(=O)NN=C2C[C@@H](O)[C@@H](O)[C@@H]3[C@H]4C(=O)N(C[C@@H]5CCCO5)C(=O)[C@@H]4CC[C@@H]23)cc1
inactive: Potency [1] | Potency [2] | Potency [3] | Potency [4] | Potency [5]

CC(=O)OC[C@H]1O[C@H](C#CC(C)(C)C)C=C[C@H]1OC(C)=O
inactive: Potency [1] | Potency [2] | Potency [3] | Potency [4] | Potency [5]

COC(=O)[C@H](COC(C)(C)C)NC(=O)O[C@@H]1C(=O)c2cc(OC)ccc2O[C@H]1c1ccc(OC)c(Br)c1
inactive: Potency [1] | Potency [2] | Potency [3] | Potency [4] | Potency [5]

CCOC(=O)CN1C(=O)N[C@@H](c2ccccc2)[C@H](C(C)=O)[C@H]1C
inactive: Potency [1] | Potency [2] | Potency [3] | Potency [4] | Potency [5]

C[C@H]1Cc2c(COc3ccccc3)nc3c(c2CO1)CN(C(=O)C1CC1)CC3
inactive: Potency [1] | Potency [2] | Potency [3] | Potency [4] | Potency [5]

COCCN1C(=O)NC(c2ccc(Br)cc2)C(C(=O)OC)=C1C (stereo unspecified)
inactive: Potency [1] | Potency [2] | Potency [3] | Potency [4] | Potency [5]

COC(=O)CC=C1c2ccc3c(c2[C@@H](OC)[C@@H]1C)OCO3
inactive: Potency [1] | Potency [2] | Potency [3] | Potency [4] | Potency [5]

COC(=O)C(c1ccc(OC)c(OC)c1)C1c2ccccc2C=C(C)N1C(=O)OC (stereo unspecified)
inactive: Potency [1] | Potency [2] | Potency [3] | Potency [4] | Potency [5]

COC(=O)N[C@@H](c1ccco1)C(C(C)=O)C(=O)OC (stereo partly specified)
inactive: Potency [1] | Potency [2] | Potency [3] | Potency [4] | Potency [5]

C[C@H]1C(C(=O)N2CCCC2)=Cc2[nH]c(=O)[nH]c2C=C1c1ccccc1
inactive: Potency [1] | Potency [2] | Potency [3] | Potency [4] | Potency [5]

Cc1cc(C)c(S(=O)(=O)OC[C@H]2C=CC[C@@H](CCC[C@H]3O[C@H](C(=O)OC(C)C)CC[C@@H]3C)O2)c(C)c1
inactive: Potency [1] | Potency [2] | Potency [3] | Potency [4] | Potency [5]

CC(C)OCCCN1C=C2C(=O)C(C)(OC(=O)C3CCCC3)C(=O)C=C2C=C1c1ccsc1 (stereo unspecified)
inactive: activity, negative = inhibition [1] -2.66% [at 1.12 µM] | Potency [2] | Potency [3] | Potency [4] | Potency [5]

COC(=O)C1=C(C)N(Cc2ccccc2)C(=S)NC1c1ccccc1 (stereo unspecified)
inactive: Potency [1] | Potency [2] | Potency [3] | Potency [4] | Potency [5]

C[C@H]1COC(=O)[C@H](Cc2ccccc2)NC(=O)[C@@H](C)COC(=O)[C@H](Cc2ccccc2)NC1=O
inactive: activity change, positive = activation [6] -42.5% [at 11.4 µM]

COc1ccc2c(c1)O[C@@H](c1cccc(C(F)(F)F)c1)[C@H](OC(=O)Nc1ccc(OC(F)F)cc1)C2=O
inactive: Potency [1] | Potency [2] | Potency [7] | Potency [4] | Potency [5]

COc1ccc(-c2nc(-c3ccccc3)c(NC(C)(C)C)o2)cc1
2.13 µM (active) and inactive: Potency [7]
inactive: Potency [4] | Potency [5]
1.69 µM (active) and inactive: Potency [1] | Potency [2]

COc1ccc2c(c1)C(=O)[C@H](OC(=O)Nc1cc(OC)c(OC)c(OC)c1)[C@@H](c1ccc(OC)c(Br)c1)O2
inactive: Potency [1] | Potency [2] | Potency [7] | Potency [4] | Potency [5]

COC(=O)C1=C(C)N(Cc2ccccc2)C(=O)NC1c1cccc(C(F)(F)F)c1 (stereo unspecified)
inactive: Potency [1] | Potency [2] | Potency [7] | Potency [4] | Potency [5]

FC(F)(F)c1ccc(-c2nc(-c3ccccc3)oc2Nc2ccc3ccccc3c2)cc1
inactive: Potency [1] | Potency [2] | Potency [7] | Potency [4] | Potency [5]

C=CCNC(=O)[C@H]1C=C(OC)C(=O)C[C@H](c2ccccc2)[C@H]1C
inactive: Potency [1] | Potency [2] | Potency [7] | Potency [4] | Potency [5]

COCCN1C(=O)NC(c2ccc(Br)cc2)C(C(C)=O)=C1C (stereo unspecified)
inactive: Potency [1] | Potency [2] | Potency [7] | Potency [4] | Potency [5]

C#CCCCON=C1C[C@@H](O)[C@@H](O)[C@@H]2[C@H]3C(=O)N(C(C)(C)C)C(=O)[C@@H]3CC[C@H]12
inactive: Potency [1] | Potency [2] | Potency [7] | Potency [4] | Potency [5]

C=CCC(Nc1ccc(OC)cc1)(C(=O)OCC)c1ccccc1 (stereo unspecified)
inactive: Potency [1] | Potency [2] | Potency [7] | Potency [4] | Potency [5]

COCCN1C(=O)NC(c2ccco2)C(C(=O)OC)=C1C (stereo unspecified)
inactive: Potency [1] | Potency [2] | Potency [7] | Potency [4] | Potency [5]

CCN(CC)CC(O)CN1CCCCc2nc(C)c(C)cc21 (stereo unspecified)
inactive: Potency [1] | Potency [2] | Potency [7] | Potency [4] | Potency [5]

N#Cc1ccc2c(c1)C[C@]1(c3ccsc3)Oc3c(c(=O)oc4ccccc34)[C@H]2O1
inactive: Potency [1] | Potency [2] | Potency [7] | Potency [4] | Potency [5]

CCCNC(=O)OC[C@H]1O[C@H](CCON=C2[C@H]3CCn4c(=O)n(-c5ccccc5)c(=O)n4[C@@H]3[C@H](O)[C@@H]3O[C@H]23)C=C[C@H]1Oc1ccc(OC)cc1
inactive: Potency [1] | Potency [2] | Potency [7] | Potency [4] | Potency [5]

CCC12C=C(C=Cc3ccccc3)C(CC)(C1)C(c1ccccc1)CC2=O (stereo unspecified)
inactive: Potency [1] | Potency [2] | Potency [7] | Potency [4] | Potency [5]

C=CC[C@@H]1C=CC(ON=C(C)CCC(=O)OC[C@H]2O[C@H](C#Cc3ccccc3)C=C[C@H]2Oc2ccc(C)cc2)[C@H](CO)O1 (stereo partly specified)
inactive: Potency [1] | Potency [2] | Potency [7] | Potency [4] | Potency [5]

COC(=O)C1=C(C)N(Cc2ccccc2)C(=NCc2cc(OC)c(OC)c(OC)c2)NC1CCc1ccccc1 (stereo unspecified)
inactive: Potency [5]
active: Potency [1] 1.06 µM | Potency [2] 849 nM | Potency [7] 2.94 µM | Potency [4] 1070 nM

COC(=O)[C@H](COC(C)(C)C)NC(=O)O[C@@H]1C(=O)c2ccc(OC)cc2O[C@H]1c1cccc(C(F)(F)F)c1
inactive: Potency [1] | Potency [2] | Potency [7] | Potency [4] | Potency [5]

O=C(C=Cc1ccccc1)N1CCC[C@H]1CO
inactive: Potency [1] | Potency [2] | Potency [7] | Potency [4] | Potency [5]

C[C@H]1Cc2c(-c3ccccc3)nc3c(c2CO1)CN(C(=O)NCc1ccco1)CC3
inactive: activity, negative = inhibition [1] 0.465% [at 1.12 µM] | Potency [2] | Potency [7] | Potency [4] | Potency [5]

COC(=O)N[C@H](C[N+](=O)[O-])c1cccc(C)c1
inactive: Potency [1] | Potency [2] | Potency [7] | Potency [4] | Potency [5]

CC1(OC(=O)c2ccc(Cl)nc2)C(=O)Cc2cc(-c3ccsc3)ncc2C1=O (stereo unspecified)
inactive: activity, negative = inhibition [1] -1.5% [at 1.12 µM] | Potency [2] | Potency [7] | Potency [4] | Potency [5]

CC1(OC(=O)c2cnc3ccccc3n2)C(=O)C=C2C=C(c3ccc(C#N)cc3)OC=C2C1=O (stereo unspecified)
inactive: Potency [1] | Potency [2] | Potency [7] | Potency [4] | Potency [5]

Cc1cc2c(c(=O)o1)[C@H]1O[C@](c3ccsc3)(Cc3cc(C#N)ccc31)O2
inactive: Potency [1] | Potency [2] | Potency [7] | Potency [4] | Potency [5]

C#CC1(O)C2C=C(OC)C(=O)C1C(c1ccccc1)C2C (stereo unspecified)
inactive: Potency [1] | Potency [2] | Potency [7] | Potency [4] | Potency [5]

CCCCC[C@]12Cc3cc(OC)c(OC)cc3[C@H](O1)c1c(cc(C)n(-c3ccccc3)c1=O)O2
2.94 µM (active) and inactive: Potency [7]
inactive: Potency [1] | Potency [2] | Potency [4] | Potency [5]

CCOC(=O)CN1C(=O)[C@@]2(CC(C)=C[C@@H](COCc3ccccc3)O2)c2ccccc21
inactive: Potency [1] | Potency [2] | Potency [7] | Potency [4] | Potency [5]

CCN1C(=O)[C@@H]2[C@H]3[C@H](O)[C@H](O)CC(=NNC(=O)OCc4ccccc4)[C@@H]3CC[C@H]2C1=O
inactive: Potency [1] | Potency [2] | Potency [7] | Potency [4] | Potency [5]
